In PubChem BioAssay (EPA / NIEHS):
Results filed as inconclusive are left out. A structure can be active in one record and inactive in another. Calls of active or inactive are those of the source. The calls were made as follows: active = hit-call score of the fitted dose curve at least 0.9, where 1 is the maximum; inconclusive = response in the unintended direction; inactive = score below 0.9.

system: not listed separately; test: ACEA_ER_AUC_viability: ACEA Biosciences xCELLigence Real-Time Cell Analysis on Estrogen Receptor Agonism for Viability (AID 2283782);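 also: continuous compound exposure with impedance area under curve over 80 h; hit means loss of impedance signal meaning reduced cell growth or viability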
Procedure, shortened: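 T-47D human breast cells in phenol red-free RPMI1640 with 10% charcoal-stripped FBS were dosed with an 8-point 1:4 dilution series from 100 uM top final concentration, in duplicate. Impedance-based growth was followed for 80 h; AUC analysed versus DMSO.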

SMILES | AC50 | outcome
Nc1ccc(Oc2cccc(Oc3ccc(N)cc3)c2)cc1 | 64.2 µM (active) | –
O=S(=O)(O)c1ccc2ccccc2c1 | – | inactive
O=C(O)C(F)(OC(F)(F)C(F)(OC(F)(F)C(F)(F)C(F)(F)F)C(F)(F)F)C(F)(F)F (stereo unspecified) | – | inactive
COC(=O)C1CCC(C(=O)OC)CC1 (stereo unspecified) | – | inactive
FC1CC(F)(F)C(F)(F)C1(F)F (stereo unspecified) | – | inactive
FC(F)(F)C(F)(F)C(F)(F)C(F)(F)C(F)(F)C(F)(F)C(F)(F)Br | – | inactive
O=C(O)C(F)(F)C(F)(F)C(F)(F)F | – | inactive
C=C(C)C(=O)OCC(F)(F)C(F)(F)C(F)(F)C(F)(F)C(F)(F)C(F)(F)C(F)(F)F | – | inactive
C=CC(F)(F)C(F)(F)C(F)(F)C(F)(F)C(F)(F)C(F)(F)C(F)(F)C(F)(F)C=C | – | inactive
c1ccc(-c2ccccc2-c2ccccc2)cc1 | 78.7 µM (active) | –
Cc1ccc(S(=O)(=O)OCC(F)(F)C(F)(F)C(F)(F)C(F)(F)C(F)(F)C(F)F)cc1 | 0.00308 µM (active) | –
CCCCCCOC(=O)c1ccccc1O | – | inactive
OCC(F)(F)C(F)(F)C(F)(F)C(F)(F)C(F)(F)C(F)F | – | inactive
CC(C)OC(=O)c1ccccc1C(=O)OC(C)C | – | inactive
FC(F)(F)C(F)(F)CNCC(F)(F)C(F)(F)F | – | inactive
O=C(O)C(F)(F)C(F)(F)C(F)(F)C(F)(F)C(F)(F)C(F)(F)C(F)(F)C(F)(F)C(F)(F)C(F)(F)C(F)(F)C(F)(F)C(F)(F)F | 2.91 µM (active) | –
OCC(F)(F)C(F)(F)C(F)(F)C(F)F | – | inactive

SMILES | AC50 | outcome
Nc1ccc(S(=O)(=O)Nc2nccs2)cc1 | 26 µM (active) | inactive
CC/C=C\CCOC(=O)c1ccccc1 | 76.7 µM (active) | –
O=C(O)C(F)(OC(F)(F)C(F)(OC(F)(F)C(F)(OC(F)(F)C(F)(F)C(F)(F)F)C(F)(F)F)C(F)(F)F)C(F)(F)F (stereo unspecified) | – | inactive
O=S(=O)(OCC(F)F)C(F)(F)F | – | inactive
CCCCCCCOC(=O)c1ccccc1C(=O)OCCCCCCC | – | inactive
O=S(=O)(O)C(F)(F)C(F)(F)C(F)(F)C(F)(F)C(F)(F)C(F)(F)C(F)(F)F | – | inactive
Cc1ccc(S(=O)(=O)NCl)cc1 | – | inactive
Oc1ccc(Nc2ccccc2)cc1 | 25.4 µM (active) | –
O=C(Cl)C(F)(F)C(F)(F)C(F)(F)C(F)(F)C(F)(F)C(F)(F)C(F)(F)C(F)(F)F | 127 µM (active) | –
CCCCCCS | 50 µM (active) | –
FC(F)(F)C(F)(F)C(F)(F)C(F)(F)C(F)(F)C(F)(F)C(F)(F)C(F)(F)CCS | – | inactive
COC(OC(C)=O)c1ccccc1 (stereo unspecified) | – | inactive
FC(F)(F)C(F)(F)C(F)(F)CI | – | inactive
CC(Cc1ccc(O)c(O)c1)C(C)Cc1ccc(O)c(O)c1 (stereo unspecified) | 27.6 µM (active) | –
OC[C@@H](O)[C@@H](O)[C@H](O)[C@@H](O)CO | – | inactive
CC(C)(C)C(=O)CC(=O)C(F)(F)C(F)(F)C(F)(F)F | – | inactive

target: AR (gene 367) (UniProt P10275); test: ACEA_AR_agonist_80hr: ACEA Biosciences xCELLigence Real-Time Cell Analysis on Androgen Receptor Agonism for Proliferation (AID 2283783);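 also: hits increase impedance growth signal above DMSO baseline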
Procedure, shortened: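 22Rv1 human prostate cancer cells were seeded after preconditioning in assay medium and monitored overnight, then dosed in an eight-point 1:4 dilution series from 100 uM (≤0.5% DMSO). Impedance-based growth was read at 80 h, gain-of-signal versus DMSO.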

Sequence of AR (gene 367) (P10275 whole entry, looked up): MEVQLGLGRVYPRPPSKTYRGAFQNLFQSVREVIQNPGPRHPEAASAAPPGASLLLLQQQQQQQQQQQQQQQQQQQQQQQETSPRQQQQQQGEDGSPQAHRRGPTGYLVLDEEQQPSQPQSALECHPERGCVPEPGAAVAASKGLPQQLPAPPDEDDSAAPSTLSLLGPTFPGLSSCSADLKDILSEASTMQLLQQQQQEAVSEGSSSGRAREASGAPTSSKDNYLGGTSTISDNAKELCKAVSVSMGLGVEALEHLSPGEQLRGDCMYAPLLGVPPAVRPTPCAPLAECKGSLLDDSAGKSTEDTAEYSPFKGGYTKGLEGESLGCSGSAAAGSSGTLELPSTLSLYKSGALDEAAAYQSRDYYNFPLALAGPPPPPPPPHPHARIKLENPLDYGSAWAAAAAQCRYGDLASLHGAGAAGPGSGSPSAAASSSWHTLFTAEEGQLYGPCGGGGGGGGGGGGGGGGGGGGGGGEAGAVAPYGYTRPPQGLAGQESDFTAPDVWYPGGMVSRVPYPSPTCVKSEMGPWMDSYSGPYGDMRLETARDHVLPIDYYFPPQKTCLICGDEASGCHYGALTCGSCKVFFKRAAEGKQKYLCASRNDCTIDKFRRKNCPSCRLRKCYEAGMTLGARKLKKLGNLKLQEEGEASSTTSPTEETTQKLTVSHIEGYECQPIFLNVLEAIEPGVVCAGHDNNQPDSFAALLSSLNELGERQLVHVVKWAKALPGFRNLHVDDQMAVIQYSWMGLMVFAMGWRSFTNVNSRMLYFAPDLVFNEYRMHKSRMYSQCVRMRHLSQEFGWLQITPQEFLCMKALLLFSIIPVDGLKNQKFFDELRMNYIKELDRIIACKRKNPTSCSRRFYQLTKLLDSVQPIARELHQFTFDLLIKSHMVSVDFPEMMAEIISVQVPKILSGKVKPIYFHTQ

SMILES | outcome
CCCCCCC(C)OC(=O)CCCCC(=O)OC(C)CCCCCC (stereo unspecified) | inactive
CNC(=S)NC | inactive
CN(C)Cc1ccccc1O | inactive

target: AR (gene 367) (UniProt P10275); test: ACEA_AR_antagonist_80hr: ACEA Biosciences xCELLigence Real-Time Cell Analysis on Androgen Receptor Antagonism for Proliferation (AID 2283787);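 also: hits lower the impedance growth signal relative to DMSO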
Procedure, shortened: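 Impedance readout (RT-CES), 80 h post-dose; loss-of-signal vs DMSO baseline. 22Rv1 cells in assay medium. Compounds: 8-pt 1:4 series, max 100 uM final, up to 0.5% DMSO; n = 2.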

SMILES | outcome
CCCCCCC(C)OC(=O)CCCCC(=O)OC(C)CCCCCC (stereo unspecified) | inactive
CNC(=S)NC | inactive
CCCCCCOC(=O)c1ccccc1O | inactive
CN(C)Cc1ccccc1O | inactive
